For some of these results: Entries with a potency or affinity are not part of this list.
Columns and labels:
Set-up in all cases: scale not given: direction of the effect not stated beside the values
[1] = molecular target: Protein translocase subunit SecA (Escherichia coli (strain K12)) (UniProt P10408); assay: Assay to Identify E. coli SecA ATPase Inhibitors; assay type: functional; conditions: 30 µM
[2] = molecular target: T1, Ubiquitin-activating enzyme e1, putative (Leishmania donovani (strain BPK282A1)) (UniProt E9BSI1); assay: Leishmania donovani Ubiquitin Activating Enzyme (LdE1); assay type: functional; conditions: 30 µM
T1 sequence (whole entry): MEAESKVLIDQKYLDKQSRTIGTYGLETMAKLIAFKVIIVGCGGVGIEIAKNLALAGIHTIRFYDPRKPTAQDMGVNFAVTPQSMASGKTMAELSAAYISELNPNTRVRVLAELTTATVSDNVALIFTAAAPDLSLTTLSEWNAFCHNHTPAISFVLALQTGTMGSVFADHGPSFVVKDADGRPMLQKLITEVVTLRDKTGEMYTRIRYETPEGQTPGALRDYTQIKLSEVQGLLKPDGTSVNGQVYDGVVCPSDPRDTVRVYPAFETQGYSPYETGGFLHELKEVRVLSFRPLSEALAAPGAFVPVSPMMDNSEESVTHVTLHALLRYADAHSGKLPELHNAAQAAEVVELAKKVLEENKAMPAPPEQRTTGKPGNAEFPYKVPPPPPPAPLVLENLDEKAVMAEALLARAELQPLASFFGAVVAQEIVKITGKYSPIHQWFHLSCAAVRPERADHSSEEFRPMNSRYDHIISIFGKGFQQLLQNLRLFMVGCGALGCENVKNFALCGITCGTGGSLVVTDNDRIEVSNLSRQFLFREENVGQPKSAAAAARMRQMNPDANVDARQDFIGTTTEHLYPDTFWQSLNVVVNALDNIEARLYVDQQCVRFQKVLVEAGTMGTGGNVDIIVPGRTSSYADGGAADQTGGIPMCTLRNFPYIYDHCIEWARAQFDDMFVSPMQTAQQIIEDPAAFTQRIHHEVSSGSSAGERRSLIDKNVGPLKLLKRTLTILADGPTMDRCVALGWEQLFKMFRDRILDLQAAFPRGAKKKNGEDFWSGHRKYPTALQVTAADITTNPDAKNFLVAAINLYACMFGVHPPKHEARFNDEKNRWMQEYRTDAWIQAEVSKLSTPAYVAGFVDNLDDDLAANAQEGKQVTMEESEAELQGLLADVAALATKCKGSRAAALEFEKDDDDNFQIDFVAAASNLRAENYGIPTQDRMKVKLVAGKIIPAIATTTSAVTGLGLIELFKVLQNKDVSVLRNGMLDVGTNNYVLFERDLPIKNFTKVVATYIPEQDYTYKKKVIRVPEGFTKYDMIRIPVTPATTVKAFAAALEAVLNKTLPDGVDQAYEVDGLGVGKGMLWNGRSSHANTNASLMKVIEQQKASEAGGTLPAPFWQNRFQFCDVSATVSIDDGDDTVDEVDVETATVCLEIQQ

[3] = molecular target: AMP-activated protein kinase, AMPK (Homo sapiens) (UniProt P54646+O43741+P54619+Q9UGJ0+Q9Y478+Q13131+Q9UGI9); assay: AMP-dependent Kinase enzyme assay. An in vitro enzyme assay that detects ADP turnover that is directly proportional to AMPK activity. This uses naive AMPK that is activated during the assay with MK-8722; assay type: functional; conditions: 30 µM
[4] = molecular target: Sialic acid-binding Ig-like lectin 9 (Homo sapiens) (UniProt Q9Y336); assay: Hs-Siglec9 ALPHAscreen SOP 20170721; conditions: 10 µM
Sequence of Sialic acid-binding Ig-like lectin 9 (Homo sapiens) (Q9Y336 whole entry): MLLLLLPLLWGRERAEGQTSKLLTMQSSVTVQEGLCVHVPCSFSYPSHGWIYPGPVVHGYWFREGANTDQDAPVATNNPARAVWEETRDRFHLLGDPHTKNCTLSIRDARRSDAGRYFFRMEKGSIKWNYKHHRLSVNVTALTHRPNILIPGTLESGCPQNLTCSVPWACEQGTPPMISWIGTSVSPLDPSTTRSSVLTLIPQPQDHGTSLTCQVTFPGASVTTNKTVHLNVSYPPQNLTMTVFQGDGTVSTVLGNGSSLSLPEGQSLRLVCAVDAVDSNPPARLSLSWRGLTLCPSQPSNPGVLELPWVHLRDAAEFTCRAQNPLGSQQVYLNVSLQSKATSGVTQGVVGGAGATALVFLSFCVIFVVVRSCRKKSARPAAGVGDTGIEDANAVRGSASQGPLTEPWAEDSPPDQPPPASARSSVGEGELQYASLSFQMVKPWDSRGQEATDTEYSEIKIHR

Trypanosoma cruzi = assay: Trypanosoma cruzi phosphomannomutase and mannose-1-phosphate guanylyltransferase assay; assay type: functional; conditions: 10 µM
[5] = molecular target: T2, Arginase-2, mitochondrial (Homo sapiens) (UniProt P78540); assay: in vitro enzyme assay to detect the production of urea directly proportional to the activity of Arginase II; assay type: functional; conditions: 33.3 µM; note: in the data most compounds retested in dose-response had high values
T2 sequence (whole entry): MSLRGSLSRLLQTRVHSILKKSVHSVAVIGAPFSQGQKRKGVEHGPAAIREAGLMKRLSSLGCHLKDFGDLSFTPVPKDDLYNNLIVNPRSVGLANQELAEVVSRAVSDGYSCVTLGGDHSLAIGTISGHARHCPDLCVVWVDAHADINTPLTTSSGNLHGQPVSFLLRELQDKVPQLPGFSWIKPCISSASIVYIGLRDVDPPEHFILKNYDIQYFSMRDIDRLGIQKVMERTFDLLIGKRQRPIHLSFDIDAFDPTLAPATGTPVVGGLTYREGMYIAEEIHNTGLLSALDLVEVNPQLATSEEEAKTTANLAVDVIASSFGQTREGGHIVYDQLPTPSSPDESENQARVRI

[6] = molecular target: T3, Proteasome subunit beta (Trypanosoma cruzi) (UniProt O96673); assay: Trypanosoma cruzi proteasome chymotrypsin-like activity (TcProtChymo) assay.; note: in the data most compounds retested in dose-response had high values; assay type: functional; conditions: 9.37 µM
T3 sequence (whole entry): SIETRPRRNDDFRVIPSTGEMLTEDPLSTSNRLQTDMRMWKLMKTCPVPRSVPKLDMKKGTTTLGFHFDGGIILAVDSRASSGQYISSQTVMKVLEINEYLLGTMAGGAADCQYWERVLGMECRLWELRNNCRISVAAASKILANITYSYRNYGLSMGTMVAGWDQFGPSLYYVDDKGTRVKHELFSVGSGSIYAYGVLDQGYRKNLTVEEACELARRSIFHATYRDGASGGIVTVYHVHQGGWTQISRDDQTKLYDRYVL

Homo sapiens = organism: Homo sapiens; assay: To identify inhibition of the IFN signalling (Jak-Stat) pathway via expression of an eGFP reporter gene under the control of an IFN-stimulated response element (ISRE) containing MxA promoter.; assay type: functional; conditions: 30 µM
[7] = molecular target: T4, Tyrosyl-tRNA synthetase, putative (Trypanosoma cruzi (strain CL Brener)) (UniProt Q4DSP6); assay: Trypanosoma cruzi tyrosyl tRNA synthetase (TcYRS) _High Tyrosine SOP; assay type: functional; conditions: 30 µM; note: in the data most compounds retested in dose-response had high values
T4 sequence (whole entry): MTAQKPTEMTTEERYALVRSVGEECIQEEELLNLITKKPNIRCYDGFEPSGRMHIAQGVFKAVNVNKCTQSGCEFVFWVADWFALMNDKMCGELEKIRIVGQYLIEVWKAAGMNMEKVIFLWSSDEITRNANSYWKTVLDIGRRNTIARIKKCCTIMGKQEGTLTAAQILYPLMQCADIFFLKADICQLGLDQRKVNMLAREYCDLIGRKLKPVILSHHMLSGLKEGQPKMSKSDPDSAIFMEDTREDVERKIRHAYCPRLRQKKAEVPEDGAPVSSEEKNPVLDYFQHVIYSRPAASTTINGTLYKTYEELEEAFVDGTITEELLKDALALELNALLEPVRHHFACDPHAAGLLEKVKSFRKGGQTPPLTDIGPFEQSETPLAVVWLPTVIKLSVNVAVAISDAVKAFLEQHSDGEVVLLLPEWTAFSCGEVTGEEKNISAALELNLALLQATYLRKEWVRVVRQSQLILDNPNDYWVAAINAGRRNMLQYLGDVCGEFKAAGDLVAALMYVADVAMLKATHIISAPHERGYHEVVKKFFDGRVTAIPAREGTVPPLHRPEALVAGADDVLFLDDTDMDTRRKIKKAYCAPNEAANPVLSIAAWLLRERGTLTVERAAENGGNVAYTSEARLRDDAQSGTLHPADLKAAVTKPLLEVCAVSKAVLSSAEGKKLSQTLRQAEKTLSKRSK

[8] = molecular target: T4, Tyrosyl-tRNA synthetase, putative (Trypanosoma cruzi (strain CL Brener)); assay: Trypanosoma cruzi tyrosyl tRNA synthetase (TcYRS) SOP; assay type: functional; conditions: 30 µM
[9] = molecular target: Chromo domain-containing protein 1 (Saccharomyces cerevisiae (strain ATCC 204508 / S288c) (Baker's yeast)) (UniProt P32657); assay: ScCHD-1 Enzyme Inhibition Assay; assay type: functional; conditions: 30 µM; note: in the data most compounds retested in dose-response had high values
Sequence of Chromo domain-containing protein 1 (Saccharomyces cerevisiae (strain ATCC 204508 / S288c) (Baker's yeast)) (P32657 whole entry, the tested form may be a part): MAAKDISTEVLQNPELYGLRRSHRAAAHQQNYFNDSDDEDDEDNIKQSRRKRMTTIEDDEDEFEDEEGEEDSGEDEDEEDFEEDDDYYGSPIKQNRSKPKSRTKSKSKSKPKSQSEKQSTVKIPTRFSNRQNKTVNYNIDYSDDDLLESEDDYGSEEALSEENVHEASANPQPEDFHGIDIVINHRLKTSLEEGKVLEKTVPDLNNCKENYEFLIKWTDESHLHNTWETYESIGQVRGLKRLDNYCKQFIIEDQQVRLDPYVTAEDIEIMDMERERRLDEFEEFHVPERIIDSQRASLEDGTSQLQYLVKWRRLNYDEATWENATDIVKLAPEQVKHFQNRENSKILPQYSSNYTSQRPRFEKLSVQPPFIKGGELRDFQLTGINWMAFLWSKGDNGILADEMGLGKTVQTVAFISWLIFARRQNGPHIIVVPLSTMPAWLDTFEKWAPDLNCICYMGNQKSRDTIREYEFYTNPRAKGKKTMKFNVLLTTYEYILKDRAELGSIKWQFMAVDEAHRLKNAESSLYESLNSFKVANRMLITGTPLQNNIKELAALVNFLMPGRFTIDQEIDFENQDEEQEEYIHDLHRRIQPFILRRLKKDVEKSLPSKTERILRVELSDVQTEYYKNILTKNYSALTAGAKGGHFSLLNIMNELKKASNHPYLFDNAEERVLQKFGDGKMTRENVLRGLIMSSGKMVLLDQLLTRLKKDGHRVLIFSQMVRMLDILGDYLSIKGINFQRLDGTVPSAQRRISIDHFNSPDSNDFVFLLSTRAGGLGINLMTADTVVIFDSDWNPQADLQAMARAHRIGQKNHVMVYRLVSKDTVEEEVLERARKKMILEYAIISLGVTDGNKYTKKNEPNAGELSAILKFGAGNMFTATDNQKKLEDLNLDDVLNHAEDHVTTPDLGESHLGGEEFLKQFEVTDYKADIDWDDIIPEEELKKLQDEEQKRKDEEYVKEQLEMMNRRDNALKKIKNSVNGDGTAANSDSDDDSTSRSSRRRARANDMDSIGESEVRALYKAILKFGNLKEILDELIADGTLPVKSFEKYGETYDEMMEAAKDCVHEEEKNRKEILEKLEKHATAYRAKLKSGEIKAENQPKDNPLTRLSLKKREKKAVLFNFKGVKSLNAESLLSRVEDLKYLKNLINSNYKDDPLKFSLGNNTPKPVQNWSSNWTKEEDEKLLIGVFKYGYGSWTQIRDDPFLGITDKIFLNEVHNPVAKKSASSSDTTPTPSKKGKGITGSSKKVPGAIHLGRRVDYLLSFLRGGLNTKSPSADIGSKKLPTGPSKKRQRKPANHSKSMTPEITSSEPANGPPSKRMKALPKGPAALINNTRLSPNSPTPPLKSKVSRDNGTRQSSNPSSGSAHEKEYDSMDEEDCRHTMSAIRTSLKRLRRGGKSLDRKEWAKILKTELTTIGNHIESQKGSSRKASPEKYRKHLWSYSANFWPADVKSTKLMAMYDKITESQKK

Sequence of Protein translocase subunit SecA (Escherichia coli (strain K12)) (P10408 whole entry): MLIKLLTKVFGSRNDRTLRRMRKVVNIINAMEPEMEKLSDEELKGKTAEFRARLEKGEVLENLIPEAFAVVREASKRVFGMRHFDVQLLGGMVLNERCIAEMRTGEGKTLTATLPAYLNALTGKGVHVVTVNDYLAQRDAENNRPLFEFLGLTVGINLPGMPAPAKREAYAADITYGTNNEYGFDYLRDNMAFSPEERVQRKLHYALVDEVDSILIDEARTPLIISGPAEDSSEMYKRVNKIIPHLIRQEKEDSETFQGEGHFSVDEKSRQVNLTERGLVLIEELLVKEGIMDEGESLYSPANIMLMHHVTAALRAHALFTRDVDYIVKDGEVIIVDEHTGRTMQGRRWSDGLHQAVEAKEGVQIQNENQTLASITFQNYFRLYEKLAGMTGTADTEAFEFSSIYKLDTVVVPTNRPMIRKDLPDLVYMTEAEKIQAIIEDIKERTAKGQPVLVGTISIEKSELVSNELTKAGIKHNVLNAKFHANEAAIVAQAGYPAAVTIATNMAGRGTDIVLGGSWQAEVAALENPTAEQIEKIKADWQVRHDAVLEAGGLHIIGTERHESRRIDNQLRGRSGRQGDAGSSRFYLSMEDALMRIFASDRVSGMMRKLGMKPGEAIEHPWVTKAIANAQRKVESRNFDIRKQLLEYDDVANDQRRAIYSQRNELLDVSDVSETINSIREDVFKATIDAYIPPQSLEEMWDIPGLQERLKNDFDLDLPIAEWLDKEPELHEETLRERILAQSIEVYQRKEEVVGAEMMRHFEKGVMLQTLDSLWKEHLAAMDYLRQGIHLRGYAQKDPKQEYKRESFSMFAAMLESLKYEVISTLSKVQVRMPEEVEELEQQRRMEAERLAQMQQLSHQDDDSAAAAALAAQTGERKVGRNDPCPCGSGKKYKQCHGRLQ

SMILES | Percent Effect [1] | Percent Effect [2] | Percent Effect [3] | Percent Effect [4] | Percent Effect (Trypanosoma cruzi) | Percent Effect [5] | Percent Effect [6] | Percent Effect (Homo sapiens) | Percent Effect [7] | Percent Effect [8] | Percent Effect [9]
COC(=O)Cn1cccc(S(=O)(=O)N2CCC(C)CC2)c1=O | -2.33% | 20% | -5.59% | -8.73% | 2.75% | 92.1% | 14.8% | 15.8% | 2.12% | 10.3% | -10.4%
CCC1=N[C@@]2(CC[C@@H]3CN(Cc4ccccc4F)C[C@@H]32)C(=O)N1CC | -5.1% | 0% | -2.64% | -1.67% | -1.17% | 12.5% | 18.7% | 5.93% | 12.9% | 18.3% | -6.7%
CN(C)C1CCN(C(=O)c2ccc(Cn3ccccc3=O)o2)CC1 | -2.62% | 8.11% | 3.53% | 12.9% | 2.88% | 0.924% | 0% | 5.91% | 6.93% | 23.2% | -4.27%
CN(C)c1ccc(CNC(=O)c2ccc(Cl)cc2F)cc1 | -6.46% | 21.1% | -2.58% | 2.05% | 1.46% | -4.73% | 13.7% | 11.1% | 4.25% | 20.8% | -6.29%
CCN1CCN(C(=O)c2cnn(-c3ccccc3Cl)c2)CC1 | -4.44% | 5.41% | -8.79% | 9.91% | -2.36% | -1.6% | 1.62% | 10.3% | 10.3% | 13.6% | -7.79%
Cc1ccc(CNC(=O)Nc2nnc(C)s2)cn1 | -1.62% | 23.7% | 1.54% | -3.95% | 1.03% | 2.16% | 15.1% | 1.76% | 8.37% | 25.9% | -9.14%
Cc1cc(NC(=O)CN2CCCC2c2noc(C3CC3)n2)no1 (stereo not given) | -4.72% | 13.7% | 11.2% | 9.93% | 5.68% | -0.909% | 16.9% | 5.99% | 3.23% | 15% | 22.7%
CC(C)c1nc(CCNC(=O)NCc2ccnc(N(C)C)c2)cs1 | -3.48% | 6.33% | 8.79% | 4.61% | -0.103% | 5.81% | 9.43% | 12.5% | 1.04% | 5.06% | -13%
Cc1ccc(C(=O)N2CCSCC2)cc1NC(=O)NCCO | -5.08% | 2.74% | 6.7% | 18.5% | 1.39% | -1.2% | 9.68% | 15.2% | 6.25% | 11.1% | -3.9%
O=C(Cn1cnc(-c2ccccc2)cc1=O)Nc1ccncc1 | -2.42% | 20.8% | -3.34% | -1.53% | 2.07% | 1.94% | 16.9% | 26.1% | 6.35% | 16.7% | -9.23%
CC(Cn1cccn1)NC(=O)NCCc1ccc(Cl)s1 (stereo not given) | -0.239% | 22.8% | 0.135% | -8.1% | -0.283% | 1.52% | 9.75% | 5.52% | 3.45% | 16.5% | -2.95%
Cc1ccc(S(=O)(=O)NCCNC(=O)c2ccoc2)cc1F | -4.47% | 13.3% | 4.57% | 12.1% | 5.75% | 5.21% | 15.5% | 16.4% | 3.83% | 13.6% | 86.1%
O=C1CCC(C(=O)NCc2nncn2-c2ccccc2)CN1 (stereo not given) | -6.76% | 10.8% | -10.2% | 20.8% | 3.68% | -7.21% | 1.8% | 7.93% | 2.46% | 23.5% | -12.7%
CCOc1cc(C)ccc1NC(=O)N(C)Cc1cnn(C)c1 | -3.73% | 10.8% | -11.8% | 16.5% | 4.81% | 0.401% | -2.52% | 11.9% | 6.4% | 16.1% | -9.07%
COC(=O)c1cccc(C(=O)N2CCCCC2CCn2ccnc2C)c1 (stereo not given) | -7.31% | 8% | 0.551% | 4.41% | 0.487% | -0.521% | 25.5% | 13.4% | 3.83% | 11.1% | -2.11%
CC(=O)c1ccc(N2CCC(CO)(CCOc3ccccc3)CC2)nc1 | -4.34% | 0% | 3.88% | 4.67% | -3.05% | 20.7% | 9.48% | 20.6% | 3.23% | 8.64% | 1.85%
CS(=O)(=O)NCCC(=O)NC1CCc2nccn2C1 (stereo not given) | 2.27% | 2.67% | -6.45% | 1.64% | -7.5% | 2.08% | 19.7% | 11.5% | 4.92% | 11.1% | -5.26%
Cn1cc(CCC(=O)N2CCN(Cc3ccncc3)CC2)cn1 | -7.43% | 15.6% | 3.53% | -6.41% | -4.87% | -1.42% | 4.22% | 2.24% | 6.8% | 14.6% | -5.86%
O=C(c1cscn1)N1CCC[C@]2(C[C@H](OCC3CC3)CO2)C1 | -1.77% | -2.67% | 6.38% | 4.3% | 5.91% | 0.233% | 3.08% | 2.38% | 4.25% | 1.28% | 1.14%
Cc1cc(NC(=O)C(c2cccc(F)c2)N2CCOCC2)ccn1 (stereo not given) | -4.97% | 10.5% | 2.55% | 5.76% | 1.66% | -9.47% | 10.6% | 3.19% | 2.13% | 7.79% | -7.19%

Reference: ChEMBL document CHEMBL3988442, “University of Dundee, Small-Polar-MMV Screening Library” (2021)
